From the supplement of paper PMC11417369
± gives the standard deviation of the averaged measurements. The full ranking holds about 25,000 sequences; the median of “ln(normalized median fluorescence intensity)” is about 7.9, and the highest 2% start at about 11. The list comes from a sample in which the highest values are over-represented; it also holds similar and randomly drawn sequences.

test system: PfAP2-I AP2 domain 3 (GST-tagged); assay: gcPBM binding intensity (ln(normalized median fluorescence intensity)); higher = stronger DNA binding
How it was run: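 Alexa488 anti-GST antibody, scanned at 488 nm, detected GST-tagged P. falciparum DNA-binding domains that had been expressed in E. coli and incubated for 1 h on an Agilent 4 × 180k array. The array carried primer-extended double-stranded 36-bp intergenic genomic probes and negative controls. Binding intensity is the highest Masliner-normalised natural-log median intensity across replicate spots of either orientation of each probe.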

“AAAAATAGAATAAATACACACCCGTGTAACGGATTT [CACACA_site3372]” and ATAAATTATATTCAAGTGCATGTAACTTATTATTAT are within error of each other in “gcPBM binding intensity (ln)” value: 7.29 ± 0.93 for the first, 8.29 ± 0.32 for the second.

“TTTTTTATTCATGTAACACACATTTAATTATGAATT [CACACA_site2706]” and “ACATAAATATAAACGTGTACATATATAAATATATAT [XGTACX_site7293]” are within error of each other in “gcPBM binding intensity (ln)” value: 7.98 ± 0.58 for the first, 8.06 ± 0.26 for the second.

“TCTTTTTTGAACTAGCGTACATGAAAATATTTATAG [XGTACX_site7359]” and “ATTAAAATTTAAAATACACACACATATATATAATAT [CACACA_site8612]” are within error of each other in “gcPBM binding intensity (ln)” value: 7.83 ± 0.28 for the first, 7.91 ± 0.42 for the second.

Compared with “AAAATTTAATATAATGCACACATAAAAAAAAAAAAT [CACACA_site8425]”, “TATAATTTAAAATACACACACATATATATAATATAT [CACACA_site2000]” is lower in “gcPBM binding intensity (ln)” value: 11.1 ± 1 for the first, 7.71 ± 0.47 for the second.

“AAAATTATCGTTATATGTACGCATCTTAATACGTAT [XGTACX_site4063]” and “GTGTAGTAAAATCGATGTACGTACAAATCAATTATT [XGTACX_site7662]” are within error of each other in “gcPBM binding intensity (ln)” value: 7.79 ± 0.4 for the first, 8.06 ± 0.39 for the second.

Going from AAAAACAAACTGTGCATGCACCAAAAAAAAAAAAAA to “ATATATATATATATTACACACTTTTTCTTTTTTTTT [CACACA_site2780]”, the “gcPBM binding intensity (ln)” value falls from 10.4 ± 0.35 to 9.41 ± 0.35.

Compared with “CAGGTGCACTATATTACACACGCTTCTTTTTTTTTA [CACACA_site2069]”, “TTTTTCATTTAGCTTTTACACACTATATATTATTGA [CACACA_site7888]” is lower in “gcPBM binding intensity (ln)” value: 11.7 ± 0.59 for the first, 7.94 ± 0.86 for the second.

“TACAATCTAAAATACACACGCACACCGAAAAAAAAA [CACACA_site3520]” and “TTTTTTTTTTTAAATACATGCATGTCCTATTTAAAT [TGCATGCA_site494]” are within error of each other in “gcPBM binding intensity (ln)” value: 8.13 ± 0.37 for the first, 7.92 ± 0.89 for the second.

First: TATATCTATTTCAAATGTACTTATATGATTCTTATA [XGTACX_site6277]
Second: AATATATTGCACCATTGGACCTGAATAATTCTTCCA [CACACA_negctrl_site1071]
The “gcPBM binding intensity (ln)” value of the first is lower: 7.67 ± 0.2 for the first, 11.8 ± 0.81 for the second.

“AATATAATATATTGCACACAAAAAGTGAATTATTCT [CACACA_site1684]” and “TAATATATGTATTGCACACCTATAACCATTATTTCT [CACACA_site1498]” are the same in “gcPBM binding intensity (ln)” value: 10.2 ± 0.4 for the first, 10.2 ± 0.38 for the second.

Going from “AAGGGTTATAAAAATTGTACTTTTTTTATTTTTTTT [XGTACX_site1313]” to “CACTTTAATTTATGCACACATATGGAACAACAGCCA [CACACA_site994]”, the “gcPBM binding intensity (ln)” value rises from 7.72 ± 0.56 to 10.2 ± 0.38.

First: ATATACACTTAATTTTTTATAAAAAAAAATTTATAT [CACACA_negctrl_site498]
Second: ATATATATAATATAGGTGCACTACTTATTTAAAAAA
The “gcPBM binding intensity (ln)” value of the first is lower: 7.66 ± 0.43 for the first, 11.6 ± 0.2 for the second.

Going from “TTTTTTTAATAGTGTGCACACAATATACAGAAAAAA [CACACA_site8399]” to “TATATTCTTTATAGGTGTACTTAATAAATAAAAAAT [XGTACX_site5378]”, the “gcPBM binding intensity (ln)” value falls from 10.1 ± 0.11 to 8.11 ± 0.23.

Going from “CATATAAATATTTGTGCACACAATTATTAATAATTA [CACACA_site3884]” to “ATATAAATATATTGCACACACAATTATTATTATTAT [CACACA_site7147]”, the “gcPBM binding intensity (ln)” value falls from 11.3 ± 0.23 to 10.1 ± 0.45.

Compared with “TTTTTTTTTTTTTTTGTGCACAATATAATTTTTAAT [GTGCAC_site9747]”, ATATATATCTTTTGTGTGCACATATATATAATATAT is lower in “gcPBM binding intensity (ln)” value: 10.9 ± 0.52 for the first, 9.79 ± 0.22 for the second.

“TATTATAATATATTTGTGCACATAATATCTCCGCTA [GTGCAC_site9799]” and “TATTATAATATATTTGTGCACATAATACCTCCGCTA [GTGCAC_site9570]” are within error of each other in “gcPBM binding intensity (ln)” value: 10.91 ± 0.049 for the first, 10.7 ± 0.18 for the second.

First: AAATATTTATAGGTTTGTACTTATAAATAAAAAAAA [XGTACX_site7360]
Second: TTATAATATTAATGTGCACACAATTAAAATATTATA [CACACA_site2046]
The “gcPBM binding intensity (ln)” value of the first is lower: 7.83 ± 0.41 for the first, 10.6 ± 0.26 for the second.

“TTTTAAACAAAAATTTGTACACAATAATTAAATATA [XGTACX_site6755]” and “ATAAATATTATTTTACGTACATATTTATGAAGTATT [XGTACX_site8746]” are within error of each other in “gcPBM binding intensity (ln)” value: 7.79 ± 0.32 for the first, 7.92 ± 0.29 for the second.

“ATTGTTCTATGATTTGTACACACTTTTTTTTAAAAT [CACACA_site2825]” and “TTACATACATACAAGTGTACGCATATATTAATATTA [XGTACX_site4006]” are within error of each other in “gcPBM binding intensity (ln)” value: 8.43 ± 0.46 for the first, 8 ± 0.26 for the second.

“ATTATTTGTTTAATGAGTACGAAGACAAATTTTACC [XGTACX_site5223]” and “TTTATAAAAAGCATAACACACACATGTCAATATATA [CACACA_site8286]” are within error of each other in “gcPBM binding intensity (ln)” value: 8.12 ± 0.49 for the first, 7.71 ± 0.52 for the second.

“TGAATCAATTGTTGCTGTACATAAGGTATACAATAA [XGTACX_site5127]” and “ATGTATATATATATATGTACTAATTAGTAATTTACG [XGTACX_site6276]” are within error of each other in “gcPBM binding intensity (ln)” value: 7.97 ± 0.52 for the first, 7.87 ± 0.32 for the second.

AATTTATATAATTTTGTGCACAATATTCATGTATAT and “ATTTTTATTTTTTTTGTGCACATTTTCATTTTCTAT [GTGCAC_site9580]” are within error of each other in “gcPBM binding intensity (ln)” value: 11 ± 0.14 for the first, 10.4 ± 0.47 for the second.

“TATTTTATTTGTATATTCATTTGTATAATATAAATA [TGCATGCA_negctrl_site267]” and “ATTTTTATTTTATATACACACAATAATAATATAATA [CACACA_site4015]” are within error of each other in “gcPBM binding intensity (ln)” value: 7.37 ± 0.55 for the first, 7.83 ± 0.43 for the second.

First: ATATTTTATATATTTGTGCACAATATTATAATATAT
Second: TAATATAATATATGCACACAAATATGTATTTATGTG [CACACA_site5210]
The “gcPBM binding intensity (ln)” value of the first is higher: 11.04 ± 0.049 for the first, 9.14 ± 0.014 for the second.

Compared with “TTTTTTTTTTTTTTTGTGCACAATTATTTCAATTTT [GTGCAC_site9884]”, “ATATTTTATTTAATTACACACAATATTGCAATTTGT [CACACA_site669]” is lower in “gcPBM binding intensity (ln)” value: 10.9 ± 0.79 for the first, 8.35 ± 0.53 for the second.

Going from “TGTATATGGTTTGTGCAAAAATTTATTAATGTGTAA [TGCATGCA_negctrl_site374]” to TGAAATTTTATTAATGTGCACATATATTTATTGTTC, the “gcPBM binding intensity (ln)” value rises from 8.8 ± 0.35 to 9.77 ± 0.26.

TATTATTCAAAATTTGTGCACAAAATTAAAGGAACA and “ATATATATTAATTTTGTGCACAAATGGAAATGTTTG [GTGCAC_site9971]” are within error of each other in “gcPBM binding intensity (ln)” value: 10.8 ± 0.27 for the first, 11 ± 0.2 for the second.

Going from “ATAAAATACAAAGGGACACACATATGAGTCTACAAA [CACACA_site3092]” to “ATATATATATATGTTTATTTATTTGAACGATTGTGG [CACACA_negctrl_site828]”, the “gcPBM binding intensity (ln)” value rises from 7.54 ± 0.6 to 9.4 ± 0.56.

“AAAAAATTAAATAATTACAAAAAAATAAAATAAAAA [GTGCAC_negctrl_site638]” and “TAAAAAATTTTCGCGTGTACGCAAGAAAAAAAAAAT [XGTACX_site3058]” are within error of each other in “gcPBM binding intensity (ln)” value: 7.5 ± 0.59 for the first, 8.04 ± 0.72 for the second.

“TTAAAAAAGTAATTAACACACAATAATGTAATGCAT [CACACA_site4176]” was tested, and the “gcPBM binding intensity (ln)” value was 8.18 ± 0.55.
